# Results reported in PubChem BioAssay (EPA / NIEHS).
# Records with an inconclusive call do not appear. Active and inactive are the calls of the source. How the source made its calls: active means hit-call score of the fitted dose curve at least 0.9, where 1 is the maximum; inconclusive means response in the unintended direction; inactive means score below 0.9.
# Assays:
# [1] = molecular target: human Purinergic Receptor P2Y, P2RY1 (gene 5028) (UniProt P47900); test: NVS_GPCR_hPY2: NovaScreen (NVS) G Protein-Coupled Receptor Assay for human Purinergic Receptor P2Y (AID 2283281)
# Procedure: NVS_GPCR_hPY2 is a biochemical, single-readout assay that uses extracted gene-proteins from U937 in a cell-free assay. Measurements were taken 1 hour after chemical dosing in a 48-well plate.NVS_GPCR_hPY2 is one of one assay component(s) measured or calculated from the NVS_GPCR_hPY2 assay. It is designed to make measurements of radioligand binding, a form of binding reporter, as detected with scintillation counting signals by Filter-based radiodetection technology.Data from the assay component NVS_GPCR_hPY2 was analyzed into 1 assay endpoint. This assay endpoint, NVS_GPCR_hPY2, was analyzed in the positive analysis fitting direction relative to DMSO as the negative control and baseline of activity. […] Furthermore, this assay endpoint can be referred to as a primary readout, because the performed assay has only produced 1 assay endpoint. […]
# Binding assays used specific radioligands (tritiated, iodinated) with non-radioactive competitive displacement ligands in agonist or antagonist protocols (as indicated) and various reference compounds and inhibitors to titrate specific binding to receptors and transporters. Most enzyme assays (CYPs, kinases, phosphatases, proteases, HDACs) used recombinant protein and specific substrates (fluorescence mostly, some colorimetric and radioactive) and inhibitors, followed by a biochemical separation of substrate and product. […]
# AR (gene 367) = AR (gene 367) (UniProt P10275); test: ACEA_AR_agonist_80hr: ACEA Biosciences xCELLigence Real-Time Cell Analysis on Androgen Receptor Agonism for Proliferation (AID 2283783);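 further: hits increase impedance growth signal above DMSO baseline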
# Procedure: ACEA_AR_agonist is a cell-based, single-readout assay that uses 22Rv1, a human prostate cancer cell line, with measurements taken at 80 hours after chemical dosing in a 384-well plate, although TO5 and TO6 (mc0.srcf) used a 96-well plate. Differences in plate size can be ignored given data normalization.ACEA_AR_agonist_80hr is one of two assay component(s) measured or calculated from the ACEA_AR assay. It is designed to make measurements of real-time cell-growth kinetics, a form of growth reporter, as detected with electrical impedance signals by Real-Time Cell Electrode Sensor (RT-CES) technology.Data from the assay component ACEA_AR_agonist_80hr was analyzed in the positive analysis fitting direction relative to DMSO as the negative control and baseline of activity. Using a type of growth reporter, measures of the cells for gain-of-signal activity can be used to understand the signaling at the pathway-level as they relate to the geneAR Furthermore, this assay endpoint can be referred to as a primary readout, because this assay has produced multiple assay endpoints where this one serves a signaling function. […]
# The xCELLigence system Multi-E-Plate stations were used to measure the time-dependent response to chemicals. […] Cellular responses were then recorded once every 5 min for the first 5 h, and once every hour for an additional 100 h.
# Sequence of AR (gene 367) (P10275 whole entry, looked up): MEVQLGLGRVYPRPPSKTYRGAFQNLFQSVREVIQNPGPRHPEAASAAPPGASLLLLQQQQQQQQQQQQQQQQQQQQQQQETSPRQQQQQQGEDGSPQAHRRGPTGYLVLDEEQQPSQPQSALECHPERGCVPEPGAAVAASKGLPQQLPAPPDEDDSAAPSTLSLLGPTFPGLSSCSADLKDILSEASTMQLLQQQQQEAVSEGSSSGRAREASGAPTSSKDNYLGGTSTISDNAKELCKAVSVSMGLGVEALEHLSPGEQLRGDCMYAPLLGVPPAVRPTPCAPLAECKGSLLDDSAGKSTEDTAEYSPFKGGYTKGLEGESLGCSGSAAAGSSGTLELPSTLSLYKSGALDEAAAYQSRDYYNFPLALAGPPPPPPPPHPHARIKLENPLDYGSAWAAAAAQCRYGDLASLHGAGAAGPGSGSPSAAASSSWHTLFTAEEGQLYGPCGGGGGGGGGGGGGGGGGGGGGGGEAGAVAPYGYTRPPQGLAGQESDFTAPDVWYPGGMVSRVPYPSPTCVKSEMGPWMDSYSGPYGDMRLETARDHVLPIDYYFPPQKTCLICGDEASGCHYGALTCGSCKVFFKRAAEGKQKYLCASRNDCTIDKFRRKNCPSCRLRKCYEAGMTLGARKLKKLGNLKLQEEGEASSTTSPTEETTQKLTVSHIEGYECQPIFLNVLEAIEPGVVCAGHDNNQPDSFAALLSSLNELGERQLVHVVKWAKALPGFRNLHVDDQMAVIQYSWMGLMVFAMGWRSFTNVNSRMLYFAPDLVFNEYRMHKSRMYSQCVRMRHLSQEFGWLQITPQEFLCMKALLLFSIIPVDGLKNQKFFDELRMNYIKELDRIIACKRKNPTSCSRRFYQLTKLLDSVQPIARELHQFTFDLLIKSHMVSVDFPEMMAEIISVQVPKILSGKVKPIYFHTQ
# Sequence of human Purinergic Receptor P2Y, P2RY1 (gene 5028) (P47900 whole entry, looked up): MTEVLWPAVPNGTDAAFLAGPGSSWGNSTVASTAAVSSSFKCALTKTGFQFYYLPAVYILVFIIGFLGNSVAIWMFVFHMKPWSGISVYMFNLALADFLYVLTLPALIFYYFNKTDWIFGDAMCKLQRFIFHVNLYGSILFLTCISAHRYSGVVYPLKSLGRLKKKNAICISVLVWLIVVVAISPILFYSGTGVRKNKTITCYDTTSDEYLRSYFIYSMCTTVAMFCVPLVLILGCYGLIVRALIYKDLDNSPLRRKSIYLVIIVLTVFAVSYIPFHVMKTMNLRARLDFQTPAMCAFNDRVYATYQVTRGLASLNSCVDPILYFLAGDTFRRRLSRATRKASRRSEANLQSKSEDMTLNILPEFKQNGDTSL
SMILES,outcome [1],outcome (AR (gene 367))
CCOC(=O)NC(=S)Nc1ccccc1NC(=S)NC(=O)OCC,inactive,
c1ccc2c(c1)CCCC2,,inactive
